A selection: hits, their analogues and other compounds. The true share with any hit is near 12%.
HP1b binding inh = inhibitors of HP1-beta chromodomain binding to methylated histone tails. P83916. AlphaScreen HP1-beta / biotin-H3K9me3 peptide binding. Potency, µM (series often up to 114 µM), for the others: top-dose activity change, negative = inhibition, usual class: inhibitors. 390,000 compounds, 0.56% hits; note: nearly all actives have a fitted effect of over 70% in size
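HP1-beta protein (50 nM final) preincubated 30 min at room temperature with biotinylated H3(1-18)K9me3 peptide (50 nM) in PBS pH 7.4, 0.01% Tween-20, then compound added for 30 min. AlphaScreen streptavidin donor/nickel chelate acceptor beads (10 ug/mL final), 30 min dark, luminescence read.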
G9a inh = blocks human histone lysine methyltransferase G9a; G9a H3K9 monomethylation, AlphaScreen, 2 h; Potency, µM (top dose mostly 102 µM), for inactives: at the highest dose activity, negative = inhibition, most hits filed as inhibitors; 350,000 compounds, 8.8% hits; AID 504332; note: % is set by controls: 0 for no effect and ±100 for the full control effect; nearly all actives have a fitted effect of over 75% in size
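Readings reflect AlphaScreen signal from monomethyl-H3K9 antibody detection. HMT at 20 nM; substrate b-H3K9 500 nM; cofactor SAM 20 uM; 2 h RT reaction; compounds tested as titrations in qHTS with 15 min preincubation.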
Sfp PPTase inh = Sfp phosphopantetheinyl transferase inhibition. Q9F4F7. Biochemical Sfp PPTase activity, qHTS. Potency, µM, for the others: largest response in the series, negative = inhibition, usual class: inhibitors. 310,000 compounds, 3.5% hits;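 note: the enzyme is Sfp with the accession as filed and its product quenches rhodamine fluorescence; 0% = enzyme reaction without inhibitor and -100% = no enzyme wells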
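Step 1, compound plus 15 nM Sfp-PPTase, 15 min, room temperature. Step 2, add rhodamine-CoA (5 uM) and BHQ-2-YbbR (12.5 uM). Step 3, read 525/598 nm fluorescence at 0 and 30 min.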
JMJD2A Tudor = JMJD2A Tudor domain (human) inhibition; Potency, µM (titrated, usually from 114 µM), without a hit: at the highest dose activity change, negative = inhibition, usual class: inhibitors; AlphaScreen JMJD2A-Tudor / H3K4me3 peptide binding; 390,000 compounds, 4.4% hits; note: % is set by controls: 0 for no effect and ±100 for the full control effect; nearly all actives have a fitted effect of over 50% in size
BAZ2B inh = BAZ2B (human) inhibition; AlphaScreen BAZ2B-H3K14Ac peptide displacement; 360,000 compounds, 4.4% hits; Potency, µM (doses to about 114 µM), for inactives: at the top dose activity change, negative = inhibition, actives largely listed as inhibitors; Q9UIF8; note: % is set by controls: 0 for no effect and ±100 for the full control effect; nearly all actives have a fitted effect of over 60% in size
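AlphaScreen displacement: compounds (up to 110uM) incubated 30 min at room temperature with a preformed 50 nM BAZ2B/50 nM biotinylated H3K14Ac peptide complex in PBS pH 7.4 with Tween-20. Donor and acceptor beads at 10 ug/mL final added, 20 min light-protected before reading.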
Active calls of the source: *; ? = inconclusive; . = no result given; [ ] = dose if it differs, or a comment. Calls come from the whole dose curve; as a rule, active = well fitted curve in the direction sought with a large enough effect; inconclusive = small, poorly fitted or top-dose-only effect, or another doubt; inactive = no such curve, though single readings can be large; an effect the other way counts as inactive or inconclusive. Potency is the fitted concentration of half-maximal effect.

SMILES | HP1b binding inh | G9a inh | Sfp PPTase inh | JMJD2A Tudor | BAZ2B inh
Cc1ccc(N(Cc2ccccc2)C(=O)c2ccc(Cl)c(S(=O)(=O)N3CCOCC3)c2)cc1 | 19% | -49% | . | -19% | -6%
O=S(=O)(c1ccc(Cl)nc1)N1CCOCC1 | 16% | . | . | -12% | .
CN(C)c1ccc(NC(=O)c2sc(SCC(=O)Nc3nccs3)nc2N)cc1 | ? | ? | -10% | ? | 40µM*
O=C(/C=C/c1ccccc1)c1ccccn1 | 14% | ? | 28µM* | 12% | -37%
Cc1ccc2[nH]c3ccccc3c(=O)c2c1 | 43% | 2% | 3% | 6% | 1%
Oc1ccc(Br)cc1-c1cc(-c2ccccc2Cl)[nH]n1 | 9% | 24%[59 µM] | 6% | -22%[11.4 µM] | 1%
CC(=O)c1c(O)c(C)c(O)c2c1OC1=CC(=O)C(C(C)=O)C(=O)C12C (centres undefined) | . | . | 11% | . | .
N#CC/C(N)=N/Nc1nc2ccccc2nc1Cc1ccccc1 | -5%[57 µM] | 50µM* | -9% | ? | -16%
O=C(O)[C@H]1CCCC[C@H]1C(=O)Nc1ccc(Nc2ccccc2)cc1 | 13% | 8.9µM* | 3% | -11% | -35%
CN(CCN1CCOCC1)C(=O)CC1C(=O)NCCN1Cc1ccccc1F (centres undefined) | 20% | . | 11% | -4% | -3%
CCOC(=O)Oc1ccc2c(c1)C(C)=CC(C)(C)N2C(=O)OCC | 76% | 50%[59 µM] | -9% | 72% | 52%
CC1=C(C(=O)N2CCOCC2)C(c2ccc(Cl)cc2)NC(=S)N1 (centres undefined) | 49% | 71µM* | -7% | -6% | 22%
O=C1N(Cc2cccc(Cl)c2)C[C@@H]2C[C@@H](c3c[nH]c4ccccc34)N3CCC[C@@]123 | -30% | 35µM* | -17% | ? | -31%
COc1ccc(Cl)cc1C(=O)Nc1ccc2oc(-c3ccc(C(C)(C)C)cc3)nc2c1 | 12% | 2%[59 µM] | . | -11% | 2%
CCCOC(=O)c1ccc(NS(=O)(=O)c2cccs2)cc1 | 28% | -1%[12.7 µM] | -3% | -22% | 3%
COC(=O)Cc1c(C)c2ccc(OCC(=O)N(C)C)cc2oc1=O | -4% | 15% | 13% | -13% | -1%
Cc1cc(C)cc(OCCSc2nc(-c3cccs3)nc3cc(=O)[nH]n23)c1 | ? | 47%[59 µM] | . | -15% | ?
Cc1ccc(C(=O)Nc2ccc(N3CCOCC3)cc2N2CCOCC2)cc1 | 3% | -28% | 6% | -27% | -28%
O=C(CN1C(=O)/C(=C2\SC(=S)N(C3CCS(=O)(=O)C3)C2=O)c2ccccc21)Nc1ccc(F)cc1 (centres undefined) | -24% | 20µM* | -24% | -17% | -20%
CCC(=O)Nc1c(C#N)c2nc3ccccc3nc2n1C1CCCCC1 | 65% | -11%[12.7 µM] | 7% | -11%[57.1 µM] | -3%
COc1ccc(-n2c(O)c(/C=N/n3cnnc3)c3ccccc3c2=O)cc1 | 15% | 50µM* | 5% | 45µM* | 56µM*
Cc1cc(=O)n(Cc2ccc(OC(C)C)cc2)c(=S)[nH]1 | 29% | 18% | 16% | -7% | -25%
N#CCSc1nnc(-c2ccccc2O)n1CCc1ccccc1 | 32% | 16%[12.7 µM] | -4% | -22% | -37%
Cn1c(=O)n(C)c2cc(NS(=O)(=O)c3ccc(Cl)cc3)c(NCc3ccccc3)cc21 | 65% | 16µM* | . | ? | -24%
COc1ccc(Nc2nc(-c3c[nH]c4ccccc34)cs2)cc1 | 19% | ? | -22% | -3% | 45µM*
SMILES | HP1b binding inh | G9a inh | Sfp PPTase inh | JMJD2A Tudor | BAZ2B inh
c1ccc(-c2nc(NCC3CCCO3)c3oc4ccccc4c3n2)cc1 (centres undefined) | 44% | 45µM* | -24% | -14% | -9%
N[C@H](CS)C(=O)O | . | -1%[59 µM] | 32µM* | . | .
CCOC(=O)CSc1nc2sc(C(=O)O)c(C)c2c(=O)[nH]1 | 33% | 79µM* | 13% | -6% | 3%
Cn1nc(C(=O)NCC(c2cccs2)N2CCOCC2)c2ccccc2c1=O (centres undefined) | 6%[57 µM] | . | . | -17% | .
CCN(CC)c1ccc(/C=N/NC(=S)NC)c(O)c1 | ? | ? | -8% | 45µM* | 40µM*
O=C(NCc1ccc2c(c1)OCO2)C1CCN(Cc2cnn(-c3ccccc3)c2-n2cccc2)CC1 | 18% | -10%[59 µM] | 12% | -23% | ?

Bioassay records: PubChem, National Center for Advancing Translational Sciences (NCATS)
